HIF-2a inh = blocks HIF-2a reporter activity | 786-0 RCC cells HIF-2a reporter, luciferase luminescence, overnight | inhibition, % at 18.8 µM | 360,000 compounds, 0.72% hits | AID 624352;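 active = inhibition of the luminescence signal of 40% or more relative to plate controls, in a single-dose primary screen at 18.75 µM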
TROY signal inh = inhibitors of TROY-dependent NF-kB signaling; Q293 LMP1-TROYcd NF-kB luciferase reporter, 4 h; inhibition, % at 10 µM; AID 1347056; 360,000 compounds, 0.98% hits;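 active = compounds whose plate-normalised and pattern-corrected inhibition of the luciferase reporter signal at the single screening dose is 50% or more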
TWEAK-Fn14 inh = blocks TWEAK-Fn14 interaction in a reporter cell assay; TWEAK-stimulated Fn14 reporter cells, luciferase luminescence, 8 h; inhibition, % at 10 µM; 360,000 compounds, 2% hits; in the data active = inhibition above about 50%
CF NFkB inh = blocks PAF-induced NF-kB reporter in cystic fibrosis cells; KKLEB NF-kB-GFP reporter, GFP fluorescence overnight; inhibition, % at 5 µM; 360,000 compounds, 0.86% hits;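 active = at least 50% inhibition at 5 µM, scaled per plate between neutral and stimulator controls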;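 also: PAF is a Pseudomonas aeruginosa culture filtrate used as stimulus; plate controls were PAF-stimulated DMSO wells for no effect and unstimulated DMSO wells for full effect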
Peg3 prom inh = reduces Peg3 promoter-driven luciferase expression in HeLa; HeLa PEG-Prom luciferase reporter, luminescence, overnight; inhibition, % at 20 µM; 360,000 compounds, 1.7% hits;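 active = inhibition of at least 50% at 20 µM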
KKLEB tox = reduces viability of KKLEB cystic fibrosis airway cells; activity change (cytotoxicity), % at 5 µM; KKLEB CF airway cells viability, ATPlite luminescence, overnight; active compounds read low; cells stimulated with P. aeruginosa culture filtrate; 360,000 compounds, 0.36% hits;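 active = corrected activity change at or below -50% at 5 µM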
* marks the source's active call; other numbers are inactive results; · = no result shown. Sampled rows, rich in hits. Any-hit rate of the full collection: about 4%.

SMILES | HIF-2a inh | TROY signal inh | TWEAK-Fn14 inh | CF NFkB inh | Peg3 prom inh | KKLEB tox
Clc1ccccc1-c1nc(-c2ccccc2)n[nH]1 | -226 | -68 | 1 | -8 | -202 | 1
CCCCSC(=S)NC1CCS(=O)(=O)C1 (stereo not drawn) | 32 | 16 | 57* | 40 | 18 | -11
COc1ccc(OCC(=O)N2CCN(c3nnc(-c4ccccc4)c4ccccc34)CC2)cc1 | 19 | 27 | 7 | -20 | 17 | 6
COc1cccc2c1-c1c(O)cccc1C2=O | 8 | 1 | 7 | 3 | 0 | 1
Cc1cc[n+](CC(=O)c2cc3ccccc3oc2=O)cc1 | -60 | 52* | 40 | 6 | -4 | 0
O=C(Nc1nc2cc(Cl)ccc2s1)C1CCCN(S(=O)(=O)c2cccc3cccnc23)C1 (stereo not drawn) | 9 | 46 | 84* | 39 | 60* | -19
Cc1ccc2nc(-c3ccc(SCC(=O)Nc4nc(C)cs4)nc3)[nH]c2c1 | -175 | -9 | 10 | 1 | -226 | -7
CCC(=O)OCC(=O)N=c1sccn1Cc1ccccc1Cl | 17 | -9 | -2 | 18 | 14 | -20
O=C(OC1CCOC1=O)c1ccc(S(=O)(=O)N2CCCCCC2)cc1 (stereo not drawn) | 22 | -5 | 11 | -7 | -3 | -7
Cc1cc(C)c(C(=O)N(CCN(C)C)CC2CCCN(Cc3ccccc3F)C2)o1 (stereo not drawn) | 6 | -5 | 3 | 23 | -12 | -20
O=C(NCCCn1ccnc1)c1cc(C2CC2)on1 | 10 | 10 | -12 | 5 | -2 | -1
COc1ccc(-c2n[nH]c(=S)n2-c2ccc3c(c2)OCCO3)cc1OC | -121 | -33 | -1 | -4 | -102 | 3
COc1ccc(C(=O)N2CCNC(=O)C2CC(=O)Nc2ccc(C)cc2)cc1 (stereo not drawn) | 20 | -6 | 55* | 13 | 10 | 1
O=C(O)c1ccc(OCc2ccc(C(=O)O)o2)cc1 | -51 | -20 | -10 | 0 | -63 | 13
N#Cc1nc(NCC(F)F)nc(Nc2cc(F)cc(F)c2)n1 | 8 | 46 | 92* | 73* | 107* | 20
Cc1nc(SCC(=O)N2CCN(c3ccccc3)CC2)c2oc3ccccc3c2n1 | 36 | 24 | 52* | 7 | 56* | -3
O=C(NC1CCCCC1)C(c1ccc(F)cc1)N(Cc1ccccc1)C(=O)CN1C(=O)c2ccccc2S1(=O)=O (stereo not drawn) | 6 | -8 | -16 | 8 | 68* | -23
C=CCC[C@@H](Cc1ccc(F)cc1)C(=O)OC[C@@H](NC(=O)[C@H](CC=C)CC(=O)N(CCO)Cc1ccccc1)c1ccccc1 | 26 | 13 | 56* | 18 | 32 | -4
O=C(Nc1nc2c(s1)CCCC2)c1cccs1 | -158 | 2 | 57* | -2 | -168 | -7
Cc1cc(CSc2ccccc2)ccc1NC(=O)c1ccc(Cl)c([N+](=O)[O-])c1 | 9 | -6 | -25 | 25 | 64* | -15
Cc1nc(SCC(=O)Nc2ccc(CN3CCCC3)cc2)c2c(C)c(C)sc2n1 | 6 | 13 | -29 | 14 | 85* | -24
Cc1c(/C=C/C(=O)c2ccc(Cl)s2)cnn1C | -171 | -72 | -16 | -5 | -282 | -6
Cc1ccc(C(=O)NCC(=O)Nc2ccc3c(c2)OCCO3)cc1 | -56 | -26 | -6 | -18 | -67 | -8
CCOC(=O)C1CCN(C(=O)c2cc(S(=O)(=O)N3CCCCC3)ccc2C)CC1 | 12 | -1 | -9 | 3 | -269 | 1
Cn1nc(C(=O)Nc2ccc(S(=O)(=O)N3CCCCC3)cc2)ccc1=O | 22 | 5 | 104* | -8 | 26 | 3
Cc1c(CCOC(=O)c2cc([N+](=O)[O-])cc([N+](=O)[O-])c2)sc[n+]1CCCCS(=O)(=O)[O-] | 6 | 2 | 4 | -14 | -8 | -1
O=C(Nc1ccc(Cl)cc1)C(c1ccccc1)N1CCOCC1 (stereo not drawn) | -5 | -39 | 0 | 9 | -1 | 7
Nc1ncccc1OCc1ccc(Br)cc1 | -300 | -52 | -8 | 4 | -318 | 2
O=C(CCC1CCCC1)N1CCN(C2CCCC2)CC1 | -14 | -16 | -7 | 8 | 3 | -5

High-throughput results as filed in PubChem BioAssay.
